According to PubChem BioAssay AID1159580 (chemical genetic matrix, 2015):
Several values for one entry are separate records, joined by “and”; a condition that tells them apart may be missing. Identical values can stand only once. About 2,000 (36%) of roughly 5,500 compounds were called active. Not shown: some 18% with an inconclusive outcome. Rule as the data show it: active = normalized growth mostly below about 0.91 (no sharp cut-off); inconclusive = no clear call, values can overlap the other calls; inactive = mostly above about 0.92. This is one part of the list.

Assay: chemical genetic growth profiling, strain panel (AID 1159580);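 also: tested at 20 µM; growth read once vehicle control cultures reached saturation at 30 °C; 1 = growth at the plate median or of vehicle wells; lower values mean less growth of the strain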
Conditions: S. cerevisiae deletion strains, growth OD
[1] = locus YAL040C, strain CLN3, stronger effect = lower value
[2] = locus YER002W, strain NOP16, stronger effect = lower value
[3] = locus YGR078C, strain PAC10, stronger effect = lower value
[4] = locus YGR229C, strain SMI1, stronger effect = lower value
[5] = locus YMR263W, strain SAP30, stronger effect = lower value
[6] = locus YNL175C, strain NOP13, stronger effect = lower value
[7] = locus YNL197C, strain WHI3, stronger effect = lower value
[8] = locus YNL224C, strain SQS1, stronger effect = lower value
[9] = locus YOR083W, strain WHI5 (second series), stronger effect = lower value
[10] = locus YPL241C, strain CIN2, stronger effect = lower value
[11] = locus YDR150W, strain NUM1, stronger effect = lower value
[12] = locus YJR075W, strain HOC1, stronger effect = lower value
[13] = locus YMR307W, strain GAS1, stronger effect = lower value
[14] = locus YNL153C, strain GIM3, stronger effect = lower value
[15] = locus YNL322C, strain KRE1, stronger effect = lower value
[16] = locus YPL055C, strain LGE1, stronger effect = lower value
[17] = locus YAL013W, strain DEP1, stronger effect = lower value
[18] = locus YBR229C, strain ROT2, stronger effect = lower value
[19] = locus YDL101C, strain DUN1, stronger effect = lower value
[20] = locus YEL061C, strain CIN8, stronger effect = lower value
[21] = locus YHR030C, strain SLT2, stronger effect = lower value
[22] = locus YJR043C, strain POL32, stronger effect = lower value
[23] = locus YLR039C, strain RIC1, stronger effect = lower value
[24] = locus YLR262C, strain YPT6, stronger effect = lower value
[25] = locus YNL128W, strain TEP1, stronger effect = lower value

Measured: normalized growth

NC(N)=NOCCC(N)C(=O)O (stereo not given)
inactive: [1] 0.988 | [2] 0.98 | [3] 0.996 | [4] 1.01 | [5] 0.98 | [6] 0.984 | [7] 0.984 | [8] 0.999 | [9] 0.975 | [10] 0.996

CCOC(=O)C1=CC2(CC)CCCN3CCc4c(n1c1ccccc41)C32 (stereo not given)
inactive: [1] 1 | locus YCL061C, strain MRC1 (second series), stronger effect = lower value 1 | [11] 1 | locus YDR363W, strain ESC2, stronger effect = lower value 1 | [2] 1.02 | [3] 0.999 | [4] 1.01 | [12] 0.984 | [13] 1.01 | [14] 0.989 | [6] 1.03 | [7] 1.03 | [8] 1.01 | [15] 0.983 | [9] 1.01 | [16] 1.02 | [10] 0.997

CCOC(=O)c1c(C)n(-c2ccccc2)c2ccc(O)cc12
inactive: [17] 0.998 | [18] 1 | [19] 0.995 | [11] 1 | [20] 0.965 | [3] 0.995 | [21] 0.923 | locus YHR087W, strain rtc3, stronger effect = lower value 0.993 | [22] 1.03 | [12] 0.989 | [23] 1.02 | locus YLR058C, strain SHM2 (second series), stronger effect = lower value 0.985 | locus YLR085C, strain ARP6, stronger effect = lower value 0.931 | [24] 0.984 | locus YML094W, strain GIM5, stronger effect = lower value 0.94 | locus YMR219W, strain ESC1, stronger effect = lower value 0.999 | [5] 0.956 | [25] 0.99 | [14] 0.976 | [15] 0.998 | locus YNR030W, strain Alg12, stronger effect = lower value 0.963 | [16] 0.982 | [10] 0.979 | locus YPR135W, strain CTF4, stronger effect = lower value 0.911

CC[C@]12CCCN3CCc4c(n(c5ccccc45)[C@](O)(C(=O)OC)C1)[C@@H]32
inactive: [17] 0.984 | locus YAL021C, strain ccr4, stronger effect = lower value 0.986 | locus YAL026C, strain drs2, stronger effect = lower value 0.983 | locus YAL030W, strain snc1, stronger effect = lower value 0.984 | locus YBL061C, strain skt5, stronger effect = lower value 0.979 | locus YBR009C, strain hhf1, stronger effect = lower value 0.999 | locus YBR021W, strain FUR4, stronger effect = lower value 0.998 | locus YBR023C, strain chs3, stronger effect = lower value 0.991 | locus YBR171W, strain sec66, stronger effect = lower value 0.983 | [18] 0.951 | locus YBR231C, strain swc5, stronger effect = lower value 0.994 | locus YBR279W, strain paf1, stronger effect = lower value 0.98 | locus YCL011C, strain gbp2, stronger effect = lower value 0.985 | locus YCL016C, strain dcc1, stronger effect = lower value 0.966 | locus YCL029C, strain bik1, stronger effect = lower value 0.978 | locus YCL061C, strain MRC1, stronger effect = lower value 0.986 | locus YCL069W, strain vba3, stronger effect = lower value 0.987 | locus YCR088W, strain abp1, stronger effect = lower value 0.981 | locus YDL005C, strain med2, stronger effect = lower value 0.96 | locus YDL035C, strain GPR1, stronger effect = lower value 0.966 | locus YDL040C, strain nat1, stronger effect = lower value 0.989 | locus YDL074C, strain BRE1, stronger effect = lower value 0.991 | [19] 0.977 | locus YDL185W, strain tfp1, stronger effect = lower value 0.964 | locus YDL192W, strain arf1, stronger effect = lower value 0.979 | locus YDR001C, strain nth1, stronger effect = lower value 0.98 | locus YDR069C, strain doa4, stronger effect = lower value 0.991 | locus YDR101C, strain arx1, stronger effect = lower value 0.964 | locus YDR137W, strain rgp1, stronger effect = lower value 0.954 | locus YDR159W, strain sac3, stronger effect = lower value 1.01 | locus YDR162C, strain NBP2, stronger effect = lower value 0.97 | locus YDR195W, strain ref2 0.952 | locus YDR297W, strain sur2, stronger effect = lower value 0.99 | locus YDR318W, strain mcm21, stronger effect = lower value 1 | locus YDR334W, strain swr1, stronger effect = lower value 0.975 | locus YDR335W, strain msn5, stronger effect = lower value 0.979 | locus YDR388W, stronger effect = lower value 0.978 | locus YDR392W, strain spt3, stronger effect = lower value 0.946 | locus YDR502C, strain sam2, stronger effect = lower value 0.978 | locus YEL003W, strain gim4, stronger effect = lower value 0.984 | locus YEL037C, strain rad23, stronger effect = lower value 0.979 | locus YEL061C, strain CIN8 (second series), stronger effect = lower value 0.986 | [20] 0.982 | locus YER015W, strain faa2, stronger effect = lower value 0.985 | locus YER016W, strain bim1, stronger effect = lower value 0.969 | locus YER110C, stronger effect = lower value 0.979 | locus YER111C, strain swi4, stronger effect = lower value 0.978 | locus YER155C, strain BEM2 (second series), stronger effect = lower value 0.958 | locus YER155C, strain BEM2, stronger effect = lower value 0.995 | locus YER167W, strain BCK2, stronger effect = lower value 0.996 | locus YFR010W, strain ubp6, stronger effect = lower value 0.998 | locus YGL078C, strain dbp3, stronger effect = lower value 0.997 | locus YGL086W, strain mad1, stronger effect = lower value 0.977 | locus YGL167C, strain pmr1, stronger effect = lower value 0.979 | locus YGL173C, strain kem1, stronger effect = lower value 0.984 | locus YGL227W, strain vid30, stronger effect = lower value 0.981 | locus YGL240W, strain doc1, stronger effect = lower value 1.02 | locus YGL248W, strain PDE1, stronger effect = lower value 0.993 | locus YGL253W, strain hxk2, stronger effect = lower value 0.981 | [3] 0.982 | locus YGR135W, strain pre9, stronger effect = lower value 1.04 | locus YGR252W, strain gcn5, stronger effect = lower value 1.07 | locus YHR013C, strain ard1, stronger effect = lower value 0.953 | locus YHR027C, strain rpn1, stronger effect = lower value 0.991 | [21] 0.992 and 0.98 | locus YHR079C, strain IRE1 (second series), stronger effect = lower value 0.961 | locus YHR079C, strain IRE1, stronger effect = lower value 0.964 | locus YHR094C, strain hxt1, stronger effect = lower value 0.981 | locus YHR129C, strain ARP1, stronger effect = lower value 0.988 | locus YHR142W, strain chs7, stronger effect = lower value 0.964 | locus YHR200W, strain rpn10, stronger effect = lower value 0.971 | locus YIL066C, strain RNR3, stronger effect = lower value 0.977 | locus YIL073C, strain SPO22, stronger effect = lower value 0.965 | locus YIL125W, strain kgd1, stronger effect = lower value 0.988 | locus YIR030C, strain dcg1, stronger effect = lower value 0.99 | locus YJL092W, strain hpr5, stronger effect = lower value 0.993 | locus YJL095W, strain BCK1 (second series), stronger effect = lower value 0.973 | locus YJL095W, strain BCK1, stronger effect = lower value 1.01 and 0.994 | locus YJL115W, strain asf1, stronger effect = lower value 1 | locus YJL129C, strain trk1, stronger effect = lower value 0.974 | locus YJL134W, strain LCB3, stronger effect = lower value 0.99 | locus YJL154C, strain vps35, stronger effect = lower value 0.968 | locus YJL164C, strain tpk1, stronger effect = lower value 0.997 | locus YJL166W, strain qcr8, stronger effect = lower value 1.01 | locus YJL168C, strain set2, stronger effect = lower value 0.984 | locus YJL187C, strain SWE1 (second series), stronger effect = lower value 0.979 | locus YJL187C, strain SWE1, stronger effect = lower value 0.985 | [22] 0.977 | locus YJR066W, strain TOR1, stronger effect = lower value 0.925 | locus YKL009W, strain mrt4, stronger effect = lower value 0.985 | locus YKL068W, stronger effect = lower value 0.987 | locus YKL085W, strain MDH1 (second series), stronger effect = lower value 0.997 | locus YKL085W, strain MDH1, stronger effect = lower value 0.997 | locus YKL160W, strain elf1, stronger effect = lower value 0.962 | locus YKR001C, strain vps1, stronger effect = lower value 0.977 | locus YKR026C, strain gcn3, stronger effect = lower value 0.988 | locus YKR091W, strain srl3, stronger effect = lower value 0.982 | locus YLL001W, strain dnm1, stronger effect = lower value 0.986 | locus YLL026W, stronger effect = lower value 1 | locus YLL041C, strain sdh2, stronger effect = lower value 0.987 | locus YLR027C, strain aat2, stronger effect = lower value 0.989 | [23] 1.03 | locus YLR058C, strain SHM2, stronger effect = lower value 0.976 | locus YLR102C, strain apc9, stronger effect = lower value 0.982 | locus YLR113W, strain HOG1, stronger effect = lower value 0.976 | locus YLR221C, strain rsa3, stronger effect = lower value 1 | locus YLR258W, strain gsy2, stronger effect = lower value 0.964 | locus YLR262C, strain YPT6 (second series), stronger effect = lower value 0.977 | [24] 0.912 | locus YLR268W, strain sec22, stronger effect = lower value 0.963 | locus YLR320W, strain mms22, stronger effect = lower value 0.995 | locus YLR330W, strain CHS5, stronger effect = lower value 0.988 | locus YLR342W, strain FKS1 (second series), stronger effect = lower value 0.997 | locus YLR342W, strain FKS1, stronger effect = lower value 0.989 | locus YLR357W, strain rsc2, stronger effect = lower value 0.953 | locus YLR370C, strain arc18, stronger effect = lower value 0.975 | locus YLR371W, strain rom2, stronger effect = lower value 0.987 | locus YLR384C, strain iki3, stronger effect = lower value 0.977 | locus YLR418C, strain cdc73, stronger effect = lower value 0.989 | locus YML016C, strain PPZ1, stronger effect = lower value 0.991 | locus YML032C, strain rad52, stronger effect = lower value 0.967 | locus YML120C, strain ndi1, stronger effect = lower value 0.99 | locus YML124C, strain tub3, stronger effect = lower value 0.989 | locus YMR058W, strain fet3, stronger effect = lower value 0.983 | locus YMR078C, strain ctf18, stronger effect = lower value 0.977 | locus YMR125W, strain sto1, stronger effect = lower value 0.98 | locus YMR129W, stronger effect = lower value 0.985 | locus YMR205C, strain PFK2, stronger effect = lower value 0.97 | locus YMR223W, strain ubp8, stronger effect = lower value 1.03 | locus YMR231W, strain pep5, stronger effect = lower value 0.982 | [13] 0.967 | locus YNL067W, strain RPL9B, stronger effect = lower value 0.987 | locus YNL071W, strain lat1, stronger effect = lower value 0.981 | [25] 0.974 | [14] 0.994 | locus YNL183C, strain NPR1, stronger effect = lower value 0.915 | locus YNL209W, strain ssb2, stronger effect = lower value 0.988 | locus YNL233W, strain BNI4, stronger effect = lower value 0.99 | locus YNL248C, strain rpa49, stronger effect = lower value 0.99 | locus YNL250W, strain rad50, stronger effect = lower value 0.984 | locus YNL271C, strain bni1, stronger effect = lower value 0.986 | locus YNL298W, strain CLA4, stronger effect = lower value 0.987 | locus YNL307C, strain MCK1, stronger effect = lower value 0.981 | locus YNL322C, strain KRE1 (second series), stronger effect = lower value 0.969 | locus YNR049C, strain mso1, stronger effect = lower value 0.978 | locus YNR052C, strain pop2, stronger effect = lower value 0.993 | locus YOL012C, strain htz1 0.992 | locus YOL147C, strain pex11, stronger effect = lower value 0.989 | locus YOR001W, strain rrp6, stronger effect = lower value 1.02 | locus YOR061W, strain CKA2, stronger effect = lower value 0.976 | locus YOR069W, strain VPS5, stronger effect = lower value 0.992 | locus YOR070C, strain gyp1, stronger effect = lower value 0.995 | locus YOR080W, strain dia2, stronger effect = lower value 0.972 | locus YOR083W, strain WHI5, stronger effect = lower value 0.98 | locus YOR106W, strain vam3, stronger effect = lower value 0.984 | locus YOR136W, strain idh2, stronger effect = lower value 0.969 | locus YOR144C, strain elg1, stronger effect = lower value 0.984 | locus YOR184W, strain ser1, stronger effect = lower value 0.98 | locus YOR231W, strain MKK1, stronger effect = lower value 1.01 | locus YOR265W, strain rbl2, stronger effect = lower value 0.995 | locus YOR270C, strain vph1, stronger effect = lower value 0.988 | locus YOR290C, strain snf2, stronger effect = lower value 0.979 | locus YOR316C, strain cot1, stronger effect = lower value 0.968 | locus YPL051W, strain arl3, stronger effect = lower value 0.971 | locus YPL078C, strain atp4, stronger effect = lower value 0.973 | locus YPL106C, strain sse1, stronger effect = lower value 0.959 | locus YPL240C, strain hsp82, stronger effect = lower value 0.985 | [10] 0.967 | locus YPL256C, strain CLN2, stronger effect = lower value 0.984 | locus YPR119W, strain clb2, stronger effect = lower value 0.975 | locus YPR141C, strain kar3, stronger effect = lower value 0.979 | locus YPR163C, strain tif3, stronger effect = lower value 0.974 | locus YPR167C, strain met16, stronger effect = lower value 0.995 | strain wtn01, stronger effect = lower value 1
